Drawing on PubChem BioAssay (NCATS), this text covers Potency for 14 compounds.

Records with an inconclusive call do not appear. Calls of active or inactive are those of the source. Calls follow the shape of the dose curve; as a rule, active = well fitted cell-killing curve with a large enough effect; inconclusive = small, poorly fitted or top-dose-only effect, or effect the other way; inactive = no such curve, though single readings can be large or run the other way.

Test [1] can be described thus: Quantitative High-Throughput drug screen in 47 multiple myeloma cell lines against the NCATS MIPE library collection: XG1_PLB cell viability assay (AID 1919866). Also: nearly all actives have a fitted effect of over 35% in size. Put shortly:
(§1)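 Inhibition of viability over 48 h was scored by ATP content (CellTiter-Glo) in 500-cell wells. Zero and full viability were defined by media-only and DMSO-only wells.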

The nature of test [2]: Quantitative High-Throughput drug screen in 47 multiple myeloma cell lines against the NCATS MIPE library collection: VP6_DJ cell viability assay (AID 1919867). Also: nearly all actives have a fitted effect of over 40% in size. Put shortly: as §1
Test [3] in a line: Quantitative High-Throughput drug screen in 47 multiple myeloma cell lines against the NCATS MIPE library collection: UTMC2_PLB cell viability assay (AID 1919868). Also: nearly all actives have a fitted effect of over 55% in size. Conditions: CellTiter-Glo ATP luminescence, 48 h; viability (% of DMSO control): at 45.8 µM (top of the series). The essentials: as §1
Test [4] is described as follows: Quantitative High-Throughput drug screen in 47 multiple myeloma cell lines against the NCATS MIPE library collection: PE2_PLB cell viability assay (AID 1919869). Also: nearly all actives have a fitted effect of over 35% in size. The essentials: as §1
Test [5] is described as follows: Quantitative High-Throughput drug screen in 47 multiple myeloma cell lines against the NCATS MIPE library collection: PCM6_Riken cell viability assay (AID 1919870). Also: nearly all actives have a fitted effect of over 30% in size. The essentials: as §1
Test [6] is described as follows: Quantitative High-Throughput drug screen in 47 multiple myeloma cell lines against the NCATS MIPE library collection: RPMI8226_ATCC cell viability assay (AID 1919871). Also: nearly all actives have a fitted effect of over 30% in size. The essentials:
as §1

Test [7] in a line: Quantitative High-Throughput drug screen in 47 multiple myeloma cell lines against the NCATS MIPE library collection: OPM2_DSMZ cell viability assay (AID 1919872). Also: nearly all actives have a fitted effect of over 30% in size. Put shortly: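 We plated 500 myeloma cells per well, pinned in MIPE 4.0 compounds, and incubated for 48 hours at 37C. ATP was then quantified with CellTiter-Glo, with DMSO and media-only wells defining 100% and 0%.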

A short description of test [8]: Quantitative High-Throughput drug screen in 47 multiple myeloma cell lines against the NCATS MIPE library collection: KMS11_JCRBsus cell viability assay (AID 1919873). Also: nearly all actives have a fitted effect of over 50% in size. Put shortly: as §1
A short description of test [9]: Quantitative High-Throughput drug screen in 47 multiple myeloma cell lines against the NCATS MIPE library collection: KMS28BM_JCRB cell viability assay (AID 1919874). Also: nearly all actives have a fitted effect of over 35% in size. The essentials:
as §1
Potency is read from the fitted curve at half-maximal effect.

Consider `CC(C)N1[N]C(=C2C=c3cc(O)ccc3=N2)c2c(N)ncnc21`, for which the Potency in test [1] is 93.5 nM (active); in test [2], 264 nM (active); in test [3] it was 187 nM (active); in [4], 148 nM (active); in test [5], 1180 nM (active); in test [6], 41.8 nM (active). The Potency was 235 nM (active) in test [7], 105 nM (active) in test [8] and 1320 nM (active) in test [9].
Regarding `Cc1cnc(Nc2ccc(N3CCN(C)CC3)cc2)nc1Nc1cccc(S(=O)(=O)NC(C)(C)C)c1`, the Potency in test [1] was 469 nM (active); in test [2], 469 nM (active); in test [3], 2350 nM (active); in [4], 1320 nM (active); in [5], 3720 nM (active); in test [6], 4180 nM (active). Also, the Potency in test [7] is 6620 nM (active); in test [8], 1320 nM (active); in [9], 5260 nM (active).
In the case of `Cc1noc(-c2ccc(CSCCC(=O)O)cc2)c1NC(=O)OC(C)c1ccccc1Cl` (centres undefined), the Potency result in test [1], in test [2], in test [3], in test [4], in test [5] and in test [6] was “inactive” throughout. Also, the Potency entry in test [7], in test [8] and in test [9] was “inactive” in each case.
As to `CO[C@@H]1[C@@H](O)[C@H](O)[C@@H](n2c3c(Cl)cccc3c3c4c(c5c6cccc(Cl)c6[nH]c5c32)C(=O)NC4=O)O[C@@H]1CO`, the Potency in test [1] was 166 nM (active); in test [2], 662 nM (active); in test [3], 235 nM (active); in test [4], 1050 nM (active); in test [5] it was 1480 nM (active); in test [6] it was 2350 nM (active). For the same compound, the Potency in test [7] is 5900 nM (active); in test [8], 2960 nM (active); in test [9] it was 935 nM (active).
As to `COc1cc(C)c(Sc2cnc(NC(=O)c3ccc(CNC(C)C(C)(C)C)cc3)s2)cc1C(=O)N1CCN(C(C)=O)CC1` (centres undefined), the Potency in [1] is 16600 nM (active); in [2], 8330 nM (active); in test [3] it was 3320 nM (active); in test [4], 14800 nM (active); in [5], 18700 nM (active); in test [6], 16600 nM (active). Further, the Potency in test [7] is 20900 nM (active); in test [8], 5900 nM (active); in test [9] it was 13200 nM (active).
`CCN(CC)Cc1ccc2cc(COC(=O)Nc3ccc(C(=O)NO)cc3)ccc2c1`: the Potency was 833 nM (active) in test [1]; 132 nM (active) in [2]; 148 nM (active) in test [3]; 935 nM (active) in test [4]; 833 nM (active) in [5]; 1050 nM (active) in test [6]. Moreover, the figures for the Potency in test [7] and in test [8] were 833 nM (active) and 526 nM (active), respectively.
`O=C(Nc1cc2cc[nH]c2cn1)c1ccccc1`: the Potency in [1] is 16600 nM (active); in test [2], 18700 nM (active); in [3], 13200 nM (active); in [4], 10500 nM (active); in test [5] it was 8330 nM (active); in test [6] it was 13200 nM (active).
On to `CCCCCCCCc1ccc(CCC(N)(CO)CO)cc1`, for which the Potency in test [1] is 4180 nM (active); in test [2], 4690 nM (active); in [3], 9350 nM (active); in test [4] it was 8330 nM (active); in test [5] it was 3720 nM (active); in [6], 9350 nM (active). The Potency in test [7] was 16600 nM (active); in [8], 7430 nM (active).
In the case of `C[C@H](NCc1ccc2c(c1)nc(NC(=O)c1ccc(-c3cn[nH]c3)s1)n2CCc1ccccc1)C(C)(C)C`, the Potency was 743 nM (active) in [1]; 526 nM (active) in [2]; 935 nM (active) in test [3]; 1050 nM (active) in [4]; 418 nM (active) in test [5]; 2960 nM (active) in test [6]. Also, the Potency in test [7] was 2090 nM (active); in [8], 590 nM (active); in test [9], 833 nM (active).
Take `Cc1cnc(Nc2ccc(CN3CCOCC3)cc2)nc1Nc1cccc(S(=O)(=O)NC(C)(C)C)c1`: the Potency is 935 nM (active) in [1]; 1320 nM (active) in test [2]; 743 nM (active) in test [3]; 1660 nM (active) in test [4]; 5260 nM (active) in test [5]; 4180 nM (active) in test [6]. The values for the Potency in [7], in test [8] and in [9] were 4690 nM (active), 1180 nM (active) and 4690 nM (active), respectively.
On to `CN1CCCN(C(=O)c2cccc(-c3ccc(C=C4C(=O)Nc5ccc(Cl)cc54)o3)c2)CC1`, for which the Potency in test [1] was 11800 nM (active); in [2], 18700 nM (active); in test [3], 935 nM (active); in test [4], 23500 nM (active); in test [5], 9350 nM (active); in [6], 23500 nM (active). Also, the results for the Potency in test [7], in test [8] and in test [9] were 23500 nM (active), 9350 nM (active) and 10500 nM (active), respectively.
With `O=C(Nc1nnc(-c2ccco2)o1)c1cc(-c2ccccc2)nc2ccccc12`, the Potency in test [1] was 13200 nM (active); in [2] it was 14800 nM (active); in [3] it was 14800 nM (active); in test [4] it was 18700 nM (active); in test [5], 18700 nM (active); in test [6], 13200 nM (active). Moreover, the Potency entry in test [7] was “inactive”.
With `CC(C)C[C@H](NC(=O)[C@@H](NC(=O)c1cccc(-c2ccccc2)n1)[C@@H](C)O)B(O)O`, the Potency is 18.7 nM (active) in [1]; 9.3 nM (active) in test [2]; 166 nM (active) in test [3]; 11.8 nM (active) in test [4]; 23.5 nM (active) in test [5]; 52.6 nM (active) in test [6]. Further, the figures for the Potency in [7], in test [8] and in test [9] were 41.8 nM (active), 13.2 nM (active) and 14.8 nM (active), respectively.
With `O=C(CCCCCCC(=O)Nc1cccnc1)NO`, the Potency in [1] is 3720 nM (active); in test [2], 1480 nM (active); in [3], 935 nM (active); in [4], 7430 nM (active); in test [5], 7430 nM (active); in [6], 16600 nM (active). Also, the Potency is 8330 nM (active) in test [7], 5900 nM (active) in [8] and 4180 nM (active) in test [9].
